# According to the supplement of paper PMC12350171:
# Counter-ions that a name gives are not always drawn.
# Test system: Haemophilus parainfluenzae
# Assay: growth AUC normalised to DMSO control (fraction of control); higher = less growth inhibition, active = hit call of the paper
# Details: 20 µM;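 active = AUC significantly below DMSO controls by Student t-fit with adjusted P under 0.01; inactive = not significantly reduced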
# Summary of the method: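 For the AUC endpoint, growth curves were integrated by the trapezoidal rule up to the exponential-to-stationary transition and normalised to DMSO controls on the same plate. The curves came from OD578 readings taken hourly for 24 h, in three biological replicates. Pathogens had been passaged anaerobically twice and inoculated at an OD578 of 0.01 into pre-reduced mGAM plates carrying 20 μM compound and 1% DMSO, sealed with breathable membranes. Medium for Haemophilus parainfluenzae also contained hemin and NAD.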
row,SMILES,growth AUC normalised to DMSO control
1,OCCN1C[C@H](O)[C@@H](O)[C@H](O)[C@H]1CO [Miglitol],0.925 (inactive)
2,NC(=O)c1cc[n+](CC2=C(C(=O)[O-])N3C(=O)[C@@H](NC(=O)[C@@H](c4ccccc4)S(=O)(=O)O)[C@H]3SC2)cc1 [Cefsulodin sodium salt],0.912 (inactive)
3,N=C(N)NS(=O)(=O)c1ccc(N)cc1 [Sulfaguanidine],1.04 (inactive)
4,CC(C)n1c(/C=C/C(O)CC(O)CC(=O)O)c(-c2ccc(F)cc2)c2ccccc21 (configuration not stated) [Fluvastatin sodium salt],1 (inactive)
5,CCOC(=O)c1ccc(OC(=O)CCCCCNC(=N)N)cc1 [Gabexate mesilate],0.919 (inactive)
6,CCOC(=O)Nc1ccc2c(c1)N(C(=O)CCN1CCOCC1)c1ccccc1S2 [Moricizine hydrochloride],0.998 (inactive)
7,CCCCCN(C)CCC(O)(P(=O)(O)O)P(=O)(O)O [Ibandronate sodium],0.995 (inactive)
8,C[C@]12CC[C@H]3C(=CCc4cc(O)ccc43)[C@@H]1CCC2=O [Equilin],1.02 (inactive)
9,CN(Cc1ccc(C(C)(C)C)cc1)Cc1cccc2ccccc12 [Butenafine hydrochloride],0.913 (inactive)
10,O=C1CN(/N=C/c2ccc([N+](=O)[O-])o2)C(=O)N1 [Nitrofurantoin],0.369 (active)
11,O=C1OCCN1/N=C/c1ccc([N+](=O)[O-])o1 [Furazolidone],0.361 (active)
12,CCN(CC)C(=O)/C(C#N)=C/c1cc(O)c(O)c([N+](=O)[O-])c1 [Entacapone],1.06 (inactive)
